Screening data: PubChem, National Center for Advancing Translational Sciences (NCATS)
Pf Dd2 inh = Plasmodium falciparum Dd2 growth inhibition | P. falciparum Dd2 growth, SYBR Green, 72 h | Potency, µM (top dose mostly 28.9 µM), hits mostly inhibitors | 120,000 compounds, 4.3% hits | AID 1347417; active = well fitted inhibition curve with a large enough effect; note: nearly all actives have a fitted effect of over 65% in size
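Readout: SYBR Green fluorescence, 485 nm excitation, 535 nm emission, after ~16 h lysis at 37C. Before that, Dd2-infected red cells (2.5% hematocrit) grew 72 h with compound, 29 uM top final concentration.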
Hits are given with their value; i = inactive; ! = not active in a repeat; [ ] = another dose, or the depositor's remark. The sample as a whole holds a higher share of hits than the screen did.

SMILES | Pf Dd2 inh
CN(C(=O)CN1C(=O)NC(c2ccc(Cl)cc2)C2=C1COC2=O)c1ccccc1 (stereo not given) | i
CCc1nc2c(c(-c3ccc(O)cc3)n1)CCN(C(=O)c1ccc(OC)cc1)CC2 | i
OC[C@@H]1O[C@H](CN(Cc2cccc(Cl)c2)Cc2cccc(Cl)c2)C(N2CCOCC2)[C@@H]1O (stereo not given in full) | i
CNC(=O)C1(N2CCC[C@H]2C(=O)NCCNC(C)=O)CCCCC1 | i
CCCNC(=O)C1c2ccccc2C(=O)N(C2CCCCC2)C12CCCCC2 (stereo not given) | i
Cc1ccc(C(=O)N2CCC3(CC2)NC(=O)N(c2ccccc2)N3)s1 | i
COc1cc(OC)cc(OCC2CN(Cc3cccc(C(F)(F)F)c3)C(=O)c3c(ccnc3-c3ccc(OCC(=O)O)cc3)O2)c1 (stereo not given) | i
COc1ccc(OC)c(CCNc2ncnc3onc(-c4ccc(Cl)cc4)c23)c1 | 11.2µM
CC(=O)N(Cc1cccnc1)c1nc2c(C)c(C)ccc2s1 | i
CCN1c2cc(C(=O)N3CCCCC3)ccc2C(=O)N2CCCCCC21 (stereo not given) | i
COc1cc(C2CC(=O)Nc3cc4c(cc32)OCCO4)cc(Br)c1OC (stereo not given) | 1µM
NC(=O)[C@H](CC1CCCCC1)NC(=O)[C@H]1CN(C(=O)C2CCNCC2)CCN1C(=O)c1cccs1 | i
Cc1cccc(-c2nc(SCCCOc3ccc(Cl)c(C)c3)n3[nH]c(=O)cc3n2)c1 | i
CSCCCN1CCC2(Cc3ccccc3CNC2=O)C1 (stereo not given) | i
CCC1=Nc2cc(C(=O)NC3CCCC3)ccc2Sc2ccc(Cl)cc21 | 4.5µM
O=C(Nc1ccc2ncnc(N3CCCC3)c2c1)c1ccc(F)cc1Cl | i
OCC1(CC2CC2)CCCN(Cc2cccc(OCc3ccccn3)c2)C1 (stereo not given) | 5.62µM
CC(C)C1=NS(=O)(=O)c2cc(NC(=O)c3ccco3)ccc2N1c1ccccc1 | i
COC(=O)c1c(-c2ccc(Cl)cc2)noc1N1CCN(c2cccc(C(F)(F)F)c2)CC1 | 7.1µM
COc1ccc(CNC(=O)c2cc3c(n2C)CCN(Cc2ccccc2)C3)cc1OC | i
COc1ccc(C(=O)N2C[C@@H](Oc3ccccc3)C[C@H]2C(=O)N2CCOCC2)c(OC)c1 | i
O=C([C@@H]1C[C@H](c2ccc(F)cc2)N(Cc2ccccc2Cl)C1)N1CCOCC1 | i
CCCc1noc(-c2cn(C3CCN(C(=O)c4ccc(C#N)cc4)CC3)nn2)n1 | 12.6µM
CCO[C@H]1CN(C(=O)CCc2ccc(S(=O)(=O)NC)cc2)C[C@@H]1O | i
CCN1c2cc(C(=O)N3CCN(c4ccccc4)CC3)ccc2C(=O)N2CCCCC21 (stereo not given) | i
SMILES | Pf Dd2 inh
COc1cc(CN2CCC3(CCN(CC4CC4)CC3)C(CO)C2)ccc1F (stereo not given) | 8.91µM
CCCC1(CO)CCCN(Cc2nnc(-c3cccnc3)o2)C1 (stereo not given) | i
CN1C(=O)CO[C@H]2CN(C(=O)c3ccccn3)C[C@H]21 | i
CC(C)(C)OC(=O)N1CCC(NC(=O)c2nc(-c3ccccc3)c3ccccn23)CC1 | i
COc1cccc(CN2C(=O)C3(SCC(=O)N3c3ccc(C)c(Cl)c3)c3ccccc32)c1 (stereo not given) | i
CNC(=O)[C@@H]1CN(C(=O)c2cc3cc(OC)ccc3[nH]2)C[C@H]1c1nc(C)no1 | i
O=C(CCC[C@@H]1[C@H]2CCCN3CCC[C@@H](CN1C(=O)c1ccccc1)[C@@H]23)NCc1ccc(F)cc1 | i
CCOc1ccc(NC(=O)CSC2=Nc3ccccc3C3=NC(CCC(=O)NCc4ccccc4)C(=O)N23)cc1 (stereo not given) | i
CN(c1ccccc1)c1ccc2nnc(-c3cc(C(=O)NC4CCOCC4)ccn3)n2n1 | i
CC(C)(O)CCc1cccc(C(=O)N(Cc2ccc3c(c2)OCO3)C2CC2)c1 | i
COCCN1Cc2nc(-c3cnn(Cc4ccccc4)c3)ccc2OCC1=O | i
CCOC(=O)C1=C(C)N=C2SC=C(CC(=O)N3CCCC3)N2C1c1cccc(C)c1 (stereo not given) | i
O=C(NC[C@H]1OC[C@@H](NC2CCCC2)[C@@H]1O)C1CCCC1 | i
COc1ccc(C)cc1C(=O)N1CC(=O)N(c2cccc(Cl)c2)CC1C (stereo not given) | i
Cc1ccc(C(=O)NCCn2ccn3nc(-c4cc(C)ccc4C)cc3c2=O)cc1 | i
COCCCNC(=O)Cn1cnc2sc(C)c(S(=O)(=O)N3CCN(c4ccccc4OC)CC3)c2c1=O | i
CCCC(=O)N1Cc2ccccc2CC2(CCN(Cc3ccc(O)cc3)C2)C1 (stereo not given) | 13µM
CCCS(=O)(=O)N1CCC(N2CC(OCC3CC3)C23CCOCC3)CC1 (stereo not given) | i
Cc1cn2nc(C(=O)N3CCC(C(=O)NC4CCC(C)CC4)CC3)cc2c(=O)[nH]1 (stereo not given) | i
O=C(C[C@H]1NC(=O)c2ccccc2NC1=O)Nc1ccncc1 | i
COc1ccc(CN2CCC(CO)(CN3CCCC3)CC2)cc1C | i
COc1cc(F)ccc1-c1cc(-c2c(C)noc2C)cc2c1C(=O)N(C)C2 | i
CCc1ccc(C(=O)N2CCCC(c3noc(-c4cc5c(=O)[nH]c(C)cn5n4)n3)C2)cc1 (stereo not given) | 0.89µM
O=C(NCCn1cc(SCc2ccccc2Cl)c2ccccc21)c1cccs1 | 11.2µM
O=C(Nc1ccc(Br)cc1)c1ccc(Br)c(S(=O)(=O)N2CCCCC2)c1 | i
SMILES | Pf Dd2 inh
O=C(C1CC1)N1CCC2(C1)C(=O)N(CCc1ccccc1)c1ccccc12 (stereo not given) | 6.3µM!
CCNC(=O)N1CCC(CCOc2ccccc2)C1 (stereo not given) | i
Cn1c(CNC(=O)CN2CC3CC(C2)[C@H]2CCCC(=O)N2C3)nc2ccccc21 (stereo not given in full) | i
N#Cc1ccc(CN2CCCCCCNC(=O)[C@@H]3C[C@@H](C(=O)N4CCc5ccccc5C4)C[C@@H]32)cc1 | 2.82µM
OCCC1CN(CCOc2ccc(F)cc2)CCN1CC1CCCCC1 (stereo not given) | 8.9µM
O=C(NC1CCCCC1)[C@@H]1C[C@@H](O)CN1C1CCN(C(=O)c2ccc(Cn3ccnc3)o2)CC1 | i
O=C(Nc1ccc(-c2nnc3n2CCCC3)cc1)C1CCC1 | i
CCn1cc(CN2CCCN(S(=O)(=O)c3ccccc3)CCC(=O)NCC2)c(C)n1 | i
CC(=O)Nc1cccc(C(=O)N2CCC(n3cc(-c4nc(C)no4)nn3)CC2)c1 | i
CCN(c1ccccc1)S(=O)(=O)c1cc(Br)cc2c1N(C(=O)C1CC1)CC2 | 1.1µM
Cc1ccc(-c2nc(C(=O)NCc3ccco3)no2)cc1 | i
CC(=O)NCCC(=O)N1Cc2ccccc2CC2(CCN(Cc3cccnc3)C2)C1 (stereo not given) | i
CCCNC(=O)C(NC(=O)c1cccc(OC)c1)C1CCN(C(=O)c2cccc(F)c2)CC1 (stereo not given) | i
CCNC(=O)N(C1CC1)C1CCOC2(CCN(C(=O)NCc3ccc(C)cc3)CC2)C1 (stereo not given) | i
CC(=O)N1CCC(C(=O)N[C@H]2CCN3C(=O)N(c4ccc(Cl)cc4)C(=O)[C@@H]3C2)CC1 | i
CCN(CC)CCNC(=O)C1CCN(c2nn3cc(-c4ccc(F)cc4)nc3s2)CC1 | i
O=C(CCC1CCN(S(=O)(=O)c2ccc(F)cc2)CC1)NCc1nc2ccccc2[nH]1 | i
COc1ccc(CNC(=O)CC2CCCCN(C)C2=O)c(OC)c1 (stereo not given) | i
CN1CCN(C(=O)[C@@H]2CCC[C@@H](NC3CCC3)CN(C)C(=O)C2)CC1 | i
CS(=O)(=O)c1ccc(CN2CCOC[C@H]2c2ncc(-c3ccc(Cl)s3)[nH]2)cc1 | i
